PubChem BioAssay
Activity calls are given as the source filed them.

Tests used:
[1] = molecular target: Albumin (Bos taurus) (UniProt P02769); assay: compounds binding labelled BSA control protein – biochemical, small-molecule microarray, Alexa647 label, 635/667 nm fluorescence, artefact control for SMM control protein annotation, profiling panel (AID 1118); conditions: BSA-A647 binding, fluorescence 635 nm, higher = more signal;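 further: score merges 667 nm emission intensity and signal-to-noise per printed compound spot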
Chain of Albumin (Bos taurus) (P02769 whole entry, looked up): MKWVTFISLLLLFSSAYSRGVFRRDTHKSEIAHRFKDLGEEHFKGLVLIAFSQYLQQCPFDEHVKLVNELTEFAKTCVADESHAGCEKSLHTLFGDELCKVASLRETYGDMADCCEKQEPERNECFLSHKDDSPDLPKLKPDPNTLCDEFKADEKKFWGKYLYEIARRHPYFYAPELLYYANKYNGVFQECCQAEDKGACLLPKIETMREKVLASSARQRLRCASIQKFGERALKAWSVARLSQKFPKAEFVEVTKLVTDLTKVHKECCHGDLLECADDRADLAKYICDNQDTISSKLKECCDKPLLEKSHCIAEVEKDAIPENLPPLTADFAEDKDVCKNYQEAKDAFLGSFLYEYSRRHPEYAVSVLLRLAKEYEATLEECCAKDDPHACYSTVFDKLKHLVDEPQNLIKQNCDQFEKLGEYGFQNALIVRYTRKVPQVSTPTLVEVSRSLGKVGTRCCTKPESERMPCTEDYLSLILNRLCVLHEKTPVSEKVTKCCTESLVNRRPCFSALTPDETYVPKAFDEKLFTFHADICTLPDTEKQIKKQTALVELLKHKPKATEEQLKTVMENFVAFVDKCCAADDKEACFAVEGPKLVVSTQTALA

[2] = probe aXIP binding to arrayed compounds – biochemical, NeuroSMM set, 635/667 nm fluorescence, primary screen (AID 1119); conditions: small-molecule microarray, higher = more signal, called active from +8 up or from −8 down;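 further: probe is the protein aXip251-270 applied at 1 µg/mL to compound-printed slides; binding of probe to printed compounds measured as 667 nm fluorescence plus signal to noise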
[3] = probe aNOTCH3 binding on compound microarray – biochemical, small-molecule microarray, 635/667 nm fluorescence, primary screen (AID 1120); conditions: higher = more signal;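 further: probe is a biotin-tagged antibody raised against NOTCH3 rather than NOTCH3 protein; score merges spot fluorescence near 667 nm with spot signal to noise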
[4] = probe aNOTCH2 binding on compound microarray – biochemical, small-molecule microarray, 635/667 nm fluorescence, primary screen (AID 1121); conditions: higher = more signal;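 further: score merges feature fluorescence read at 667 nm with its signal to noise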
[5] = molecular target: Carbonic anhydrase 2 (Homo sapiens) (UniProt P00918); assay: compounds binding carbonic anhydrase 2 – biochemical, small-molecule microarray, Alexa647-labelled CAII, profiling panel (AID 1122); conditions: CAII-A647 binding fluorescence, higher = more signal
[6] = COS7 lysate on small-molecule microarray, probe aHis, 635 nm (AID 1123); conditions: COS7 cell lysate, fluorescence, higher = more signal;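 further: z-score combines 667nm fluorescence intensity with signal-to-noise per printed compound spot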
[7] = probe aLAP1 signal on lysate-treated microarray – cell lysate, small-molecule microarray, COS7 lysate, primary screen (AID 1124); conditions: probe aLAP1, fluorescence, higher = more signal;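 further: lysate comes from COS7 cells expressing LAP1 and is applied at 0.3 µg/mL; score merges spot fluorescence near 667 nm with signal-to-noise over triplicate slides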
[8] = system: Sam68 (KHDRBS1); assay: compounds binding KHDRBS1 protein – biochemical, small-molecule microarray, 635 nm fluorescence, primary screen (AID 1125); conditions: higher = more signal;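 further: score merges 667 nm channel intensity with signal to noise over triplicate slides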
[9] = system: Chordin-like protein 2 (CHRDL2); assay: compounds binding chordin-like 2 – biochemical, small-molecule microarray, 635 nm fluorescence, primary screen (AID 1126); conditions: fluorescence 635 nm, higher = more signal;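 further: printed compound slides probed with Chrdl2 protein at 4 µg/mL for 1 h at 4 C; score merges 667 nm emission intensity with signal to noise over three replicate slides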
[10] = molecular target: Concanavalin-A (Canavalia ensiformis) (UniProt P02866); assay: compounds binding concanavalin A lectin – biochemical, small-molecule microarray, Alexa647 label, 635 nm, artefact control for SMM control protein annotation, primary screen (AID 1127); conditions: ConA-A647 binding fluorescence, higher = more signal;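 further: z combines 667 nm emission intensity with signal-to-noise across three replicate slides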
Chain of Concanavalin-A (Canavalia ensiformis) (P02866 whole entry, looked up): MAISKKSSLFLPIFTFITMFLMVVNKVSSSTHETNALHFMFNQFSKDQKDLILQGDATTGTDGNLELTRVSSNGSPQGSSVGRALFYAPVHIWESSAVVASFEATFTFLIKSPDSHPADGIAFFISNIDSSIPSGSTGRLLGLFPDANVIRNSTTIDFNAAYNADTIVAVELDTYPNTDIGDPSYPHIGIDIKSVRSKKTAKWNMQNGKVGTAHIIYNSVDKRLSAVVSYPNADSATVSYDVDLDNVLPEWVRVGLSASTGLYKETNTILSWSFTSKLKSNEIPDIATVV

[11] = compounds binding Alexa647 anti-His antibody – biochemical, small-molecule microarray, 635 nm fluorescence, artefact control for SMM control protein annotation, primary screen (AID 1128); conditions: higher = more signal;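 further: score merges feature fluorescence with signal-to-noise for each printed compound spot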
[12] = system: Human papillomavirus type 1a E7 protein (residues 1-88); assay: HPV1a E7 small-molecule binders, primary screen, biochemical, small-molecule microarray, residues 1-88, 635 nm (AID 1129); conditions: small-molecule microarray binding, fluorescence 635 nm; higher = more signal
[13] = molecular target: Focal adhesion kinase 1 (Homo sapiens) (UniProt Q05397); assay: PTK2 protein binding on printed compound slides – biochemical, small-molecule microarray, 635/667 nm fluorescence, BSA, DTT, primary screen (AID 1130); conditions: 635 nm fluorescence, higher = more signal;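 further: composite of spot emission at 667 nm and signal to noise over triplicate slides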
Chain of Focal adhesion kinase 1 (Homo sapiens) (Q05397 whole entry, looked up): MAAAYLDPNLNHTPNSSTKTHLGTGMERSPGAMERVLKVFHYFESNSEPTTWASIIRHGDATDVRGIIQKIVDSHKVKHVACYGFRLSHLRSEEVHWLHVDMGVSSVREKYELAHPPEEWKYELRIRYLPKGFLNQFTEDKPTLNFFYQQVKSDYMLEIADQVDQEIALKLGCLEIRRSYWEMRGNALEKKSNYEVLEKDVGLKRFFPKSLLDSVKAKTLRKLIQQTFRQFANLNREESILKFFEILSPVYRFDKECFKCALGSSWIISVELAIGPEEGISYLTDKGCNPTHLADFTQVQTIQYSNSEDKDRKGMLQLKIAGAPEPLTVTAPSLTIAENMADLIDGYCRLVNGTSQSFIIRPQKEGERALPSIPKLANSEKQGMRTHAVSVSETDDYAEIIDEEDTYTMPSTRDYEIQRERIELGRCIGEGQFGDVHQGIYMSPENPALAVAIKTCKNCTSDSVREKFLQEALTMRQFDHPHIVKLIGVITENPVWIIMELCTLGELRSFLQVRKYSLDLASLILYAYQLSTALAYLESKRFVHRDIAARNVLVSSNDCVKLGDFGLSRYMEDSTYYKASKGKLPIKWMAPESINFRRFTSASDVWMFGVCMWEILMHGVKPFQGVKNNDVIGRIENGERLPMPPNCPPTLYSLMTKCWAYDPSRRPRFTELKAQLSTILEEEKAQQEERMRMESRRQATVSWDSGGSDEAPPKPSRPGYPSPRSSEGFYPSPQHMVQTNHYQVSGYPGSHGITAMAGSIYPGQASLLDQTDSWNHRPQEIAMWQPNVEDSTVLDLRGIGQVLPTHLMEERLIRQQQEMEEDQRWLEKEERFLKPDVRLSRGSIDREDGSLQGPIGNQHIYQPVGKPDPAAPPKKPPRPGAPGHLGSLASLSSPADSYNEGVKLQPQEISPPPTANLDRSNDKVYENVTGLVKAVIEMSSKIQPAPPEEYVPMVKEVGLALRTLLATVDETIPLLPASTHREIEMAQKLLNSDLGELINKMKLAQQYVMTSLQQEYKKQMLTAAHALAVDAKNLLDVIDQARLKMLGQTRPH

[14] = system: Fibrinogen (Alexa647-labelled); assay: Alexa647-fibrinogen binding to printed small molecules – biochemical, small-molecule microarray, 635/667 nm fluorescence, artefact control for SMM control-protein annotation, profiling panel (AID 1131); conditions: fibrinogen-A647 binding fluorescence, higher = more signal;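 further: z-score merges 667 nm fluorescence with per-spot signal-to-noise over triplicate slides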
[15] = molecular target: Follistatin (Homo sapiens) (UniProt P19883); assay: FST protein binding to printed compounds – biochemical, small-molecule microarray, 635/667 nm fluorescence, primary screen (AID 1132); conditions: 635 nm fluorescence, higher = more signal
Chain of Follistatin (Homo sapiens) (P19883 whole entry, looked up): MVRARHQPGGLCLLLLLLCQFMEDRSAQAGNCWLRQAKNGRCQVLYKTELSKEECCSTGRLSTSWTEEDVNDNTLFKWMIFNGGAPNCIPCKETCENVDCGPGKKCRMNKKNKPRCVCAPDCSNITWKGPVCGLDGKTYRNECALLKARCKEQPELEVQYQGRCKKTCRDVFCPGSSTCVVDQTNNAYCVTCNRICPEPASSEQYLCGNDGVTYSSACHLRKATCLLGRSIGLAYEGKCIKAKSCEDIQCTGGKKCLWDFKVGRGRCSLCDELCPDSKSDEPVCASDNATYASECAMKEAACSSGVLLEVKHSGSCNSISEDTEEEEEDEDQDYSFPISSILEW

[16] = molecular target: Fibroblast growth factor 2 (Homo sapiens) (UniProt P09038); assay: basic fibroblast growth factor binding to printed compounds – biochemical, small-molecule microarray, 635/667 nm fluorescence, primary screen (AID 1133); conditions: FGF2, fluorescence 635/667, higher = more signal
Chain of Fibroblast growth factor 2 (Homo sapiens) (P09038 whole entry, looked up): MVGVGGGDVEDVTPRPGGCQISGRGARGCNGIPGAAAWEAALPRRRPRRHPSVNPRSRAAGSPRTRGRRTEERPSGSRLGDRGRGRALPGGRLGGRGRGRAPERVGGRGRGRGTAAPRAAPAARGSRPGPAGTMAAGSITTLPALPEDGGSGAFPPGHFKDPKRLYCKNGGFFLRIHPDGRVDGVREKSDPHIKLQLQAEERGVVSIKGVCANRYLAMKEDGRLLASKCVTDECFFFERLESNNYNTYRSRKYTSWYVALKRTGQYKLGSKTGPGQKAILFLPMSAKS

[17] = JC-1 mitochondrial potential readout, lung cancer cells – cell-based, A549, JC-1 fluorescence, basal, 24 h, 100 nL, profiling panel (AID 1138); conditions: higher = more signal;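 further: A549 lung adenocarcinoma cells under basal conditions with no added stimulus; test concentration not given here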
[18] = system: Lefty1; assay: Lefty1 protein binding to printed compounds – biochemical, small-molecule microarray, 635/667 nm fluorescence, primary screen (AID 1139); conditions: fluorescence 635/667, higher = more signal
[19] = system: wheat germ agglutinin (Triticum aestivum), Alexa647-labelled; assay: Alexa647-WGA lectin binding to printed small molecules – biochemical, small-molecule microarray, 635/667 nm fluorescence, artefact control for SMM control-protein annotation, profiling panel (AID 1140); conditions: WGA-A647 binding, 635 nm fluorescence, higher = more signal;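 further: score merges 667 nm feature emission with signal to noise over triplicate slides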
[20] = molecular target: Luciferin 4-monooxygenase (Photinus pyralis) (UniProt P08659); assay: inhibition of purified Photinus pyralis luciferase – biochemical, luminescence, purified enzyme, 2006 set, primary screen (AID 1141); conditions: purified firefly luciferase, SteadyGlo luminescence, 30 min; higher = more signal, called active from +8 up or from −8 down;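 further: cell-free assay with purified firefly luciferase at 100 ng per well in PBS; test concentration not given here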
Chain of Luciferin 4-monooxygenase (Photinus pyralis) (P08659 whole entry, looked up): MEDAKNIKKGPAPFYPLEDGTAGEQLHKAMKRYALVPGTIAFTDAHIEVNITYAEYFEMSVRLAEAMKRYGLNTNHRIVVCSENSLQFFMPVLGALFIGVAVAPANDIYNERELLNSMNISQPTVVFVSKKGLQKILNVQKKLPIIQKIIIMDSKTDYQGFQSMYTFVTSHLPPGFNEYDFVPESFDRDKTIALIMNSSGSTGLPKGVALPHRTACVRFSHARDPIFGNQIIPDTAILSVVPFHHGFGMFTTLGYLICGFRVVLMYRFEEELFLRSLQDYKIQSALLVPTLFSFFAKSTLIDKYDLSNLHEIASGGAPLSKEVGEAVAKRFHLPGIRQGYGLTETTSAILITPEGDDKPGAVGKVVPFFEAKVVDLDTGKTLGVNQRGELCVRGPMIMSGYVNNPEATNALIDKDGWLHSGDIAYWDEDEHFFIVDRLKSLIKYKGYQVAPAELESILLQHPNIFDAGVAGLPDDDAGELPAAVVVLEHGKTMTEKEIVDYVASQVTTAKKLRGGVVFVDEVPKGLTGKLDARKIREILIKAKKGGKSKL

Row | Structure (SMILES) | composite z-score [1] | composite Z-score [2] | composite z-score [3] | composite z-score [4] | composite z-score [5] | composite z-score [6] | composite z-score [7] | composite z-score [8] | composite z-score [9] | composite z-score [10] | composite z-score [11] | composite z-score [12] | composite z-score [13] | composite z-score [14] | composite z-score [15] | composite z-score [16] | z-score [17] | composite z-score [18] | composite z-score [19] | z-score [20]
1 | CCOC(=O)C[C@H]1[C@H](OC(=O)c2ccc(-c3ccccc3)cc2)[C@@H](NC(=O)c2ccccc2)c2cc(OCCCO)ccc2N1C(=O)Cc1ccc(OC)cc1 | 0.372 | -0.316 (inactive) | -0.0077 | -0.0664 | -0.0275 | 0.368 | 0.311 | -0.254 | -0.399 | -0.769 | -0.913 | -0.509 | -0.355 | -0.264 | -0.434 | 0.1 | 1.45 | -0.336 | -0.126 | -0.938 (inactive)
2 | CC(C)NC(=O)[C@@H]1c2ccccc2C(=O)N(C(C)C)[C@H]1c1ccc(CO)cc1 | -0.163 | -0.174 (inactive) | -0.215 | -0.179 | 0.644 | 2.97 | 0.338 | 0.637 | -1.38 | 0.185 | -1.51 | -0.0425 | 0.459 | -0.782 | -0.681 | -0.963 | 1.58 | -0.936 | -0.608 | -0.784 (inactive)
3 | COC(=O)[C@@]1(Cc2ccc(OC)cc2)[C@H]2c3cc(C(=O)N4CCCC4)n(CCc4ccc(O)c(O)c4)c3C[C@H]2CN1C(=O)c1ccccc1 | 0.881 | -0.2 (inactive) | 0.144 | 0.336 | 0.79 | 3.42 | 0.932 | -0.0777 | -0.237 | 0.0245 | 2.44 | 1.17 | 0.384 | 0.421 | 0.442 | -0.736 | -0.72 | -0.958 | 1.22 | -7.43 (inactive)
4 | COc1ccc([C@H]2OC[C@@H]3CCC(=O)N32)cc1 | 0.626 | 1.42 (inactive) | 0.0948 | -0.161 | 0.286 | -0.215 | 0.552 | 0.382 | 0.504 | 0.3 | 0.822 | 1.02 | 0.0902 | 0.362 | 0.886 | 0.031 | 0.779 | 1.36 | 0.329 | -0.699 (inactive)
5 | CCCC1(C(=O)OC)C=C2C(=C(c3ccccc3)C(=O)C2C)CN1 (stereo not given) | -0.0235 | 0.589 (inactive) | 0.0365 | 0.015 | 0.756 | 1.51 | 0.959 | 0.0707 | 0.108 | -1.13 | 0.295 | 0.412 | 0.198 | 0.453 | 0.13 | -0.299 | 1.63 | 0.0496 | 0.858 | 1.11 (inactive)
6 | [N-]=[N+]=NCc1ccccc1[C@@H]1OC(c2ccc(OCCCO)cc2)=N[C@]1(CCS(=O)(=O)c1ccccc1)C(=O)N1CCOCC1 | 0.923 | -0.244 (inactive) | 0.391 | 0.104 | 0.513 | 2.62 | 0.254 | 1.3 | -0.213 | 1.19 | 3.06 | 1.24 | 0.531 | 1 | 1.16 | 0.138 | -0.191 | 0.186 | 1.24 | -1.43 (inactive)
7 | CC(=O)NCCCC[C@@H]1NC(=O)[C@H]2C[C@@H](C(=O)O)[C@@H](c3ccc(O)cc3)N2C1=O | -0.0314 | 0.297 (inactive) | 0.22 | -0.0798 | 0.411 | 1.14 | 0.177 | 1.29 | 1.36 | 1.1 | 2.26 | 1.21 | 0.626 | 0.584 | 1.32 | 1.67 | -0.738 | 1.45 | 0.478 | -3.39 (inactive)
8 | COC(=O)[C@@]1(Cc2ccc(OC)cc2)[C@H]2c3cc(C(=O)N(C)C)n(Cc4ccc(C(F)(F)F)nc4)c3C[C@H]2CN1C(=O)c1ccccc1 | 0.92 | 3.72 (inactive) | 0.17 | 0.183 | 0.752 | 2.11 | 0.017 | -0.354 | 0.181 | -0.0962 | 0.598 | 0.846 | 1.2 | 0.843 | -0.0313 | -0.49 | 0.549 | -0.501 | 0.833 | 0.678 (inactive)
9 | CCCCCCc1nc(-c2ccc(-c3ccc(Cl)c(Cl)c3)o2)c(C)c2c1[Si](C(C)C)(C(C)C)OC2 | 0.13 | 0.0001 (inactive) | -0.1 | -0.166 | 0.0293 | 0.645 | -0.173 | 0.1 | -1.06 | 0.999 | -0.0923 | -0.634 | -0.0899 | -0.086 | -0.0705 | -0.773 | -0.838 | 0.268 | -0.328 | -2.67 (inactive)
10 | O=C1C2C=CC(C(O)COCc3ccccc3)N(Nc3ccc([N+](=O)[O-])cc3)C2C(=O)N1c1ccccc1 (stereo not given) | 0.734 | 0.845 (inactive) | 0.271 | 0.0449 | 0.766 | 2.9 | 0.143 | 1.31 | 0.412 | 0.519 | 1.55 | 1.25 | 1.19 | 0.983 | 1.13 | 0.119 | -0.738 | 0.638 | 0.955 | 1.54 (inactive)
11 | CCCCC(=C=CC[C@H](O)c1cccc(OCCO)c1)C[C@H](O)c1ccccn1 | 0.424 | 0.152 (inactive) | -0.0014 | -0.153 | 0.693 | -0.0434 | -0.165 | -0.15 | 0.23 | 0.503 | 0.536 | -0.0708 | -0.0538 | 0.538 | 0.346 | 0.257 | 0.782 | 0.38 | 0.0704 | -0.167 (inactive)
